# Data taken from the supplement of paper PMC8728848.
# This is one part of a sample in which the strongest signals are shown more often than they occur.
# B1: Aap brpt (Staphylococcus epidermidis) (protein)
# chain: VDGDPITSTEEIPFDKKREFDPNLAPGTEKVVQKGEPGTKTITTPTTKNPLTGEKVGEGEPTEKITKQPVDEIVHYGGEEIKTGHKDEFDPNAPKGSQTTQPGKPGVKNPDTGEVVTPPVDDVTKYGPVDGDPITSTEEIPFDKKREFDPNLAPGTEKVVQKGEPGTKTITTPTTKNPLTGEKVGEGEPTEKITKQPVDEIVHYGGEEIKPGHKDEFDPNAPKGSQEDVPGKPGVKNPDTGEVVTPPVDDVTKYGPVDGDSITSTEEIPFDKKREFDPNLAPGTEKVVQKGEPGTKTITTPTTKNPLTGEKVGEGEPTEKITKQPVDEIVHYGGEQIPQGHKDEFDPNAPVDSKTEVPGKPGVKNPDTGEVVTPPVDDVTKYGPVDGDSITSTEEIPFDKKREFDPNLAPGTEKVVQKGEPGTKTITTPTTKNPLTGEKVGEGKSTEKVTKQPVDEIVEYGPTK
# Tests used:
# Assay in all cases: glycan array binding signal (z-score within array); higher = stronger binding
# Conditions in all cases: glycan notation: IUPAC condensed, linker removed
# Fuc(a1-2)Gal(b1-3)GalNAc = molecular target: Fuc(a1-2)Gal(b1-3)GalNAc
# Method in brief: (§1)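 Columns mapping to the same glycan were averaged after glycan names were converted to IUPAC-condensed notation. The data come from 3228 arrays in the Consortium for Functional Glycomics database, limited to those with an available protein sequence. Binding is reported as a within-array Z-score averaged across arrays of one protein sequence and across linkers.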
# [1] = molecular target: Fuc(a1-2)Gal(b1-3)GalNAc(b1-4)[Neu5Ac(a2-3)]Gal(b1-4)Glc
# Method in brief: as §1
# [2] = molecular target: Fuc(a1-2)Gal(b1-3)GlcNAc(b1-3)[Gal(b1-4)GlcNAc(b1-6)]Gal(b1-4)Glc
# Method in brief: as §1
# [3] = molecular target: Fuc(a1-2)Gal(b1-4)[Fuc(a1-3)]GlcNAc(b1-3)Gal(b1-4)[Fuc(a1-3)]GlcNAc
# Method in brief: as §1
# [4] = molecular target: Fuc(a1-2)[Gal(a1-3)]Gal(b1-4)Glc
# Method in brief: as §1
# [5] = molecular target: Fuc(a1-2)[GalNAc(a1-3)]Gal(b1-4)GlcNAc(b1-2)Man(a1-3)[Fuc(a1-2)[GalNAc(a1-3)]Gal(b1-4)GlcNAc(b1-2)Man(a1-6)]Man(b1-4)GlcNAc(b1-4)[Fuc(a1-6)]GlcNAc
# Method in brief: as §1
# [6] = molecular target: Fuc(a1-2)[GalNAc(a1-3)]Gal(b1-4)GlcNAc(b1-3)GalNAc
# Method in brief: as §1
# [7] = molecular target: Fuc(a1-3)[Gal(b1-4)]Glc6S
# Method in brief: as §1
# [8] = molecular target: Fuc(a1-3)[Gal3S(b1-4)]Glc
# Method in brief: as §1
# Gal(a1-3)Gal = molecular target: Gal(a1-3)Gal
# Method in brief: as §1
# [9] = molecular target: Gal(a1-3)[Gal(a1-4)]Gal(b1-4)GlcNAc
# Method in brief: as §1
# [10] = molecular target: Gal(b1-3)GlcNAc(b1-3)Gal(b1-3)GlcNAc
# Method in brief: as §1
# [11] = molecular target: Gal(b1-3)GlcNAc(b1-3)Gal(b1-4)GlcNAc(b1-2)Man(a1-3)[Gal(b1-3)GlcNAc(b1-3)Gal(b1-4)GlcNAc(b1-2)Man(a1-6)]Man(b1-4)GlcNAc(b1-4)GlcNAc
# Method in brief: as §1
# [12] = molecular target: Gal(b1-3)GlcNAc(b1-3)Gal(b1-4)GlcNAc(b1-3)Gal(b1-4)GlcNAc(b1-2)[Gal(b1-3)GlcNAc(b1-3)Gal(b1-4)GlcNAc(b1-3)Gal(b1-4)GlcNAc(b1-6)]Man(a1-6)[Gal(b1-3)GlcNAc(b1-3)Gal(b1-4)GlcNAc(b1-3)Gal(b1-4)GlcNAc(b1-2)Man(a1-3)]Man(b1-4)GlcNAc(b1-4)[Fuc(a1-6)]GlcNAc
# Method in brief: as §1
# [13] = molecular target: Gal(b1-3)[Neu5Ac(a2-6)]GalNAc
# Method in brief: as §1
# Gal(b1-4)GlcNAc(b1-2)Man = molecular target: Gal(b1-4)GlcNAc(b1-2)Man
# Method in brief: as §1
# [14] = molecular target: Gal(b1-4)GlcNAc(b1-2)Man(a1-6)Man(b1-4)GlcNAc(b1-4)GlcNAc
# Method in brief: as §1
# [15] = molecular target: Gal(b1-4)GlcNAc(b1-2)[Gal(b1-4)GlcNAc(b1-4)]Man(a1-3)[Gal(b1-4)GlcNAc(b1-2)[Gal(b1-4)GlcNAc(b1-6)]Man(a1-6)]Man(b1-4)GlcNAc(b1-4)GlcNAc
# Method in brief: as §1
# [16] = molecular target: Gal(b1-4)GlcNAc(b1-2)[Gal(b1-4)GlcNAc(b1-4)]Man(a1-3)[GlcNAc(b1-4)][Gal(b1-4)GlcNAc(b1-2)[Gal(b1-4)GlcNAc(b1-6)]Man(a1-6)]Man(b1-4)GlcNAc(b1-4)GlcNAc
# Method in brief: as §1
# [17] = molecular target: Gal(b1-4)GlcNAc(b1-3)Gal(b1-3)GalNAc
# Method in brief: as §1
# [18] = molecular target: Gal(b1-4)GlcNAc(b1-3)Gal(b1-4)GlcNAc(b1-2)Man(a1-3)[Gal(b1-4)GlcNAc(b1-3)Gal(b1-4)GlcNAc(b1-2)Man(a1-6)]Man(b1-4)GlcNAc(b1-4)GlcNAc
# Method in brief: as §1
# [19] = molecular target: Gal(b1-4)GlcNAc(b1-3)Gal(b1-4)GlcNAc(b1-2)Man(a1-3)[Gal(b1-4)GlcNAc(b1-3)Gal(b1-4)GlcNAc(b1-2)Man(a1-6)]Man(b1-4)GlcNAc(b1-4)[Fuc(a1-6)]GlcNAc
# Method in brief: as §1
# [20] = molecular target: Gal(b1-4)GlcNAc(b1-3)Gal(b1-4)GlcNAc(b1-3)Gal(b1-4)GlcNAc
# Method in brief: as §1
# [21] = molecular target: Gal(b1-4)GlcNAc(b1-3)Gal(b1-4)GlcNAc(b1-3)Gal(b1-4)GlcNAc(b1-2)[Gal(b1-4)GlcNAc(b1-3)Gal(b1-4)GlcNAc(b1-3)Gal(b1-4)GlcNAc(b1-6)]Man(a1-6)[Gal(b1-4)GlcNAc(b1-3)Gal(b1-4)GlcNAc(b1-3)Gal(b1-4)GlcNAc(b1-2)Man(a1-3)]Man(b1-4)GlcNAc(b1-4)[Fuc(a1-6)]GlcNAc
# Method in brief: as §1
# [22] = molecular target: Gal(b1-4)GlcNAc(b1-3)Gal(b1-4)GlcNAc(b1-3)Gal(b1-4)GlcNAc(b1-3)Gal(b1-4)GlcNAc(b1-2)Man(a1-3)[Gal(b1-4)GlcNAc(b1-3)Gal(b1-4)GlcNAc(b1-3)Gal(b1-4)GlcNAc(b1-3)Gal(b1-4)GlcNAc(b1-2)Man(a1-6)]Man(b1-4)GlcNAc(b1-4)GlcNAc
# Method in brief: as §1
# [23] = molecular target: Gal(b1-4)GlcNAc(b1-6)[Gal(b1-4)GlcNAc(b1-3)]GalNAc
# Method in brief: as §1
# [24] = molecular target: Gal3S(b1-4)[Fuc(a1-3)]Glc6S
# Method in brief: as §1
# [25] = molecular target: GlcNAc(a1-4)Gal(b1-3)GlcNAc
# Method in brief: as §1
binder,measurement,setting,value
B1,glycan array binding signal (z-score),Fuc(a1-2)Gal(b1-3)GalNAc,-1
same,glycan array binding signal (z-score),[1],-0.026
same,glycan array binding signal (z-score),[2],0.337
same,glycan array binding signal (z-score),[3],-0.951
same,glycan array binding signal (z-score),[4],-0.658
same,glycan array binding signal (z-score),[5],0.323
same,glycan array binding signal (z-score),[6],-2.27
same,glycan array binding signal (z-score),[7],0.738
same,glycan array binding signal (z-score),[8],0.077
same,glycan array binding signal (z-score),Gal(a1-3)Gal,2.41
same,glycan array binding signal (z-score),[9],0.93
same,glycan array binding signal (z-score),[10],-0.56
same,glycan array binding signal (z-score),[11],-0.969
same,glycan array binding signal (z-score),[12],-0.027
same,glycan array binding signal (z-score),[13],0.106
same,glycan array binding signal (z-score),Gal(b1-4)GlcNAc(b1-2)Man,-0.301
same,glycan array binding signal (z-score),[14],-0.494
same,glycan array binding signal (z-score),[15],0.481
same,glycan array binding signal (z-score),[16],-0.768
same,glycan array binding signal (z-score),[17],-0.487
same,glycan array binding signal (z-score),[18],3.34
same,glycan array binding signal (z-score),[19],0.377
same,glycan array binding signal (z-score),[20],0.054
same,glycan array binding signal (z-score),[21],2.44
same,glycan array binding signal (z-score),[22],-0.738
same,glycan array binding signal (z-score),[23],-0.18
same,glycan array binding signal (z-score),[24],2.61
same,glycan array binding signal (z-score),[25],-0.124
